In PubChem BioAssay AID2642 (Johns Hopkins Ion Channel Center, 2010):
Hit rate of the full screen: of about 310,000 compounds, about 3,900 (1.3%) were called active.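 How the source made its calls: active means compounds whose thallium flux B-score, printed positive for inhibition, exceeds three library SD while starting fluorescence stays within three; inactive means the rest.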 For the sample, actives were picked, then their nearest neighbours and some compounds at random.

target: Potassium voltage-gated channel subfamily KQT member 1 (Homo sapiens) (UniProt P51787); assay: KCNQ1 potassium current blockers – cell-based, thallium flux, high-throughput, primary screen (AID 2642); details: CHO-K1 KCNQ1, FluxOR thallium flux fluorescence, at 10 µM; stronger effect = higher value;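 further: channel opened by potassium depolarization with thallium stimulus after 20 min compound exposure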
Sequence (P51787 whole entry, looked up): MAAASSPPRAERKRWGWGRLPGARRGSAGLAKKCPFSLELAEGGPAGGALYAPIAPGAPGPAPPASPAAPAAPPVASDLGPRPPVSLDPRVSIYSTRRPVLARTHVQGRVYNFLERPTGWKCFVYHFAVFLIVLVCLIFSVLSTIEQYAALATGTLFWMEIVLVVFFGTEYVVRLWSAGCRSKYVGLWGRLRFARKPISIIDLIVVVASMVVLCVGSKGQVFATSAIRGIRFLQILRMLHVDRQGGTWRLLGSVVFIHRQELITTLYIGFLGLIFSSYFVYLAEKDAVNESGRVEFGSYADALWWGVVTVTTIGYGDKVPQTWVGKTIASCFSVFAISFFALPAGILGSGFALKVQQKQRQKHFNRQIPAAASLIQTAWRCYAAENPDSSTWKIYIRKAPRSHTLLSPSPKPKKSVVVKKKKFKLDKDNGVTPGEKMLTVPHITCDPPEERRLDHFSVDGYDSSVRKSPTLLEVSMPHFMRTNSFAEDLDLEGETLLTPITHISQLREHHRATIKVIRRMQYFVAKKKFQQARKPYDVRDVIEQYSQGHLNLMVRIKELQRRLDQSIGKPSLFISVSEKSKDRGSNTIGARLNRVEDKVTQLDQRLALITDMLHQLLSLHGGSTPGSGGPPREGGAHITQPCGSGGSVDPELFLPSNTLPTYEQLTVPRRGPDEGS

B-score, active:
CC(=O)c1ccccc1OCc1ccc(C(=O)c2ccccc2)cc1 9
CCN(CC)CC(=O)Nc1sc2c(c1C(=O)c1ccccc1C)CCC2 8
FC(F)(F)c1cc(-c2ccco2)nc(NCc2ccc(Cl)cc2)n1 11
Cc1ccc(S(=O)(=O)Nc2ccc3ncccc3c2)cc1 6
Cc1cc(C)cc(NC(=O)NC2CCCCCCC2)c1 7
O=C1CCCN1CCCNC(=S)Nc1ccc(F)c(Cl)c1 7
CCCNC(=O)c1ccc(N2CCC3(CC2)CC(c2cccc(Br)c2)=NO3)c(NC(=O)c2ccco2)c1 6
Cc1ccc(-c2noc(CC(c3ccccc3)c3ccccc3)n2)cc1 7
CCCC1CCC(=NNC(=S)NCCc2ccccc2)CC1 (configuration not stated) 7
CCOC(=O)c1ccc(NC(=O)Cn2cnc3cc(C)c(C)cc32)cc1 7
CC1(C(=O)N/N=C/c2cc3c(cc2Br)OCO3)CC1(Br)Br (configuration not stated) 9
CCCCCCCCCCCCN1C(=O)CSC1c1cccnc1 (configuration not stated) 9
NC(=O)c1ccc(NC(=O)COC(=O)c2c3c(nc4ccccc24)/C(=C\c2ccc4c(c2)OCO4)CCC3)cc1 7
Cc1cc(Br)ccc1NC(=O)c1cnc(N2CCN(c3ccccn3)CC2)c2ccccc12 7
COc1ccc(-c2csc3ncnc(N4CCN(S(=O)(=O)c5cccc(F)c5)CC4)c23)cc1 6
COc1ccc(S(=O)(=O)/N=C2\C=C(NS(=O)(=O)c3ccccc3)C(=O)c3ccccc32)cc1 6
CS(=O)(=O)N(CC(=O)Nc1ccc(Cl)c(Cl)c1)C1CCCCC1 7
CCC(C)N1C(=O)S/C(=C/c2ccc(Sc3nc4ccccc4[nH]3)o2)C1=O (configuration not stated) 13
Oc1c(Br)cccc1/C=N/Nc1c(F)c(F)c(F)c(F)c1F 7
CCC(=C/c1sc2ccc3ccccc3c2[n+]1C)/C=C1\Sc2ccc3ccccc3c2N1C 19
COc1ccc(Nc2ncnc3sc(-c4ccccc4)cc23)c(OC)c1 7

B-score, inactive:
C=CCC1(CC=C)CCCN1C(=O)CC1C(=O)NCCN1Cc1ccccc1OC (configuration not stated)
CCOc1ccc(C(CCc2ccccc2)NC(=O)c2ccc(OC)c(OC)c2)cc1OCC (configuration not stated)
COc1ccc(CCNC(=O)CN(c2ccccc2)S(C)(=O)=O)cc1
C=CCn1c(SCc2ccc(C(=O)NCCO)cc2)nc2ccccc2c1=O
CCOC(=O)N1CCN(C(=O)C2CCN(S(=O)(=O)c3cc(Cl)ccc3OCC)CC2)CC1
O=C(O)CC12CC3CC(C1)CC(n1ncc(NCc4ccc(F)cc4)c(Cl)c1=O)(C3)C2
COc1cc(NC(=S)NCc2ccco2)c(OC)cc1Cl
CC(=O)Nc1ccc(C(=O)N(C2=NC(C)CS2)c2ccc(Cl)cc2)cc1 (configuration not stated)
COc1ccc(C2C(C#N)=C(/N=C/N3CCOCC3)OC3=C2C(=O)CC(C)(C)C3)cc1OC (configuration not stated)
CCC1Sc2ccc(S(=O)(=O)CCC(=O)NCc3cccs3)cc2NC1=O (configuration not stated)
CC1C(=O)Nc2ccc(S(=O)(=O)N3CCN(c4ccccc4F)CC3)cc2NC1=O (configuration not stated)
CCC(=O)c1ccc(OCC(O)Cn2nc(C)c(C(C)=O)c2C)cc1 (configuration not stated)
CN(C)S(=O)(=O)c1cccc(NC(=O)COC(=O)C2(c3ccccc3F)CCCC2)c1
NS(=O)(=O)c1ccc(CCNC(=O)CNC(=O)Cc2ccccc2)cc1
CC(=O)c1c(C)n(-c2ccc(C)cc2)c2ccc(O)cc12
O=S(=O)(NCc1ccc(Cl)cc1Cl)c1cccs1
CCCCOc1ccc(C(=O)NCC(=O)OCC(=O)N2CCN(S(=O)(=O)c3ccc(C)cc3C)CC2)cc1
O=C(c1ccc2c(c1)N(Cc1ccc(F)cc1)C(=O)c1ccccc1S2(=O)=O)N1CCN(c2ccccn2)CC1
CSc1ccc(S(=O)(=O)N2CCC(C(=O)NCc3ccncc3)CC2)cc1
COc1ccc(N2CCN(C(=O)c3ccc(N4CCCCS4(=O)=O)cc3)CC2)cc1
COc1ccc(/C=C(/NC(=O)c2ccc(C)cc2)c2nc3ccccc3[nH]2)cc1OC
CC1(C(=O)O)CCC(C(=O)Nc2ccc(Cl)c(Cl)c2)C1(C)C (configuration not stated)
Cc1ccc(CSc2nc(-c3ccccc3)c(C#N)c(=O)[nH]2)cc1
O=C(Nc1ccc(N2CCOCC2)nc1)c1c(F)cccc1F
Cc1ccc2nc(-c3ccncc3)cc(C(=O)Nc3ccc(OC(F)F)cc3)c2c1
COc1ccc(NC(C)=O)cc1NC(=O)CN1CCN(C2c3ccccc3-c3ccccc32)CC1
O=C(NCCN1CCOCC1)c1ccc2c(c1)N(Cc1ccc(Cl)cc1)CCS2
CCc1ccccc1NC(=O)/C(=C/c1ccccc1)c1ccccc1
CCOC(=O)c1cnc2c(c(C)nn2CC)c1Cl
CCOC(=O)N1CCN(C(=O)C2CCN(Cc3ccc(OC)cc3OC)CC2)CC1
CC1=C(C(N)=O)C(c2sccc2C)n2nnnc2N1 (configuration not stated)
CCOc1ccc2nc(NC(=O)c3cc([N+](=O)[O-])ccc3N3CCOCC3)sc2c1
CSc1ccccc1NC(=O)c1cnc2sc(C)cn2c1=O
CCC(C)Sc1nnc(-c2c[nH]c3ccccc23)n1CCOC (configuration not stated)
COc1ccc(OC)c(C(=O)NC(CC(N)=O)c2ccc(N3CCC(N4CCCCC4)CC3)c([N+](=O)[O-])c2)c1 (configuration not stated)
COc1ccc(-c2cc(C(=O)Nc3ccccc3O)c3ccccc3n2)cc1
Cc1c(Cl)cccc1NC(=O)[C@@]1(CC(=O)O)CC(/C=C/c2ccccc2)=NO1
N#Cc1ccc(CSc2ncccn2)cc1
COc1ccccc1NC(=O)C1CCN(C(=O)c2ccc(C(C)(C)C)cc2)CC1
S=C(NCCc1ccccc1)Nc1ccccc1
CCCCS(=O)c1snnc1C (configuration not stated)
CC(C)C[C@H](NC(=O)N1CCn2c1nc1ccccc12)C(=O)NC1CC1
COc1ccc(C2C=C(c3ccc(Br)cc3)Nc3nc(NS(C)(=O)=O)nn32)cc1 (configuration not stated)
CC1(C)CC(=O)C=C(N2CCCC2)C1
c1ccc2sc(NN=C3CCCC3)nc2c1
O=C(CNS(=O)(=O)c1ccccc1)N1CCN(C(=O)c2ccco2)CC1
O=C(CCc1ccccc1)Nc1ncc([N+](=O)[O-])s1
C=CCc1c(C)nc2cc(-c3ccccc3)[nH]n2c1=O
CN1CCN(C(CNS(=O)(=O)c2cccs2)c2cccnc2)CC1 (configuration not stated)
COc1cccc(COC(=O)C2CCN(S(=O)(=O)c3cccs3)CC2)c1OC
CCOc1cc(NC(=S)NCCCN(C)C)c(OCC)cc1NC(=O)C1CC1
COc1ccc2[nH]c3c(=O)n(Cc4ccco4)cnc3c2c1
O=C(CC1C(=O)NCCN1C(=O)c1ccc([N+](=O)[O-])cc1)Nc1cccc(Cl)c1 (configuration not stated)
C=C(C)C(=O)Nc1cccc(C(C)=O)c1
N#Cc1ccc(C(=O)Nc2nc(-c3cccs3)c(C(=O)C(F)(F)F)s2)cc1
COc1cc(C(=O)Nc2oc(-c3ccccc3)c(-c3ccccc3)c2C#N)cc(OC)c1OC
CC(C)(C)OC(=O)N/N=C/c1cn(-c2ccccc2)nc1-c1cccnc1
Cc1cccc(NC(=S)NC23CN4CN(CN(C4)C2)C3)c1
Cc1ccccc1-n1cc(CNC(=O)C2CCC(=O)N(C3CC3)C2)cn1 (configuration not stated)
Cc1ccccc1NS(=O)(=O)CCCCC(Cl)(Cl)Cl
Cc1c(Cl)cccc1NC(=O)NCCCN1CCCC1=O
Cc1nnc2n1N=C(c1ccc3c(c1)NC(=O)CO3)CS2
CCC(C)(C(=O)NC1CCCCC1)N(C)C(=O)c1ccc2c(c1)OCO2 (configuration not stated)
CCOCc1nnc(NC(=O)CCC2CCCCC2)s1
Cc1ccc(C(=O)OCC(=O)NC(=O)Cc2ccccc2)c(O)c1
CCNS(=O)(=O)c1ccc(NC(=O)Nc2cccc(C(F)(F)F)c2)cc1
O=C(CCC(=O)c1cccs1)Nc1nc2ccccc2s1
COCCOC1CCN(C(=O)c2ccc(OC)c(OC3CCN(C(C)C)CC3)c2)CC1
Cc1ccc(Cl)cc1NC(=O)COC(=O)CC(C)(C)C
CCn1ccnc1CN(C)C(=O)c1cc(COc2ccc(-n3cncn3)cc2)on1
CCOc1ccc(CN(Cc2ccco2)S(=O)(=O)c2ccc(-n3cnnn3)c(OC)c2)cc1
CCC(C)(C)NC(=O)/C=C/c1cc(OC)c(OC)c(S(=O)(=O)N2CCc3ccccc32)c1
COc1ccccc1C(=O)NC(=S)NC12CC3CC(CC(C3)C1)C2
CC(C(=O)NC1CCCC1)N(c1ccc(Oc2ccccc2)cc1)S(C)(=O)=O (configuration not stated)
COc1cc(OC)cc(C(=O)NC(=S)N2CCN(c3ccc(C(F)(F)F)cc3[N+](=O)[O-])CC2)c1
CC(C)(C)NS(=O)(=O)CC12CCC(CC1=O)C2(C)C (configuration not stated)
Cc1cccc(NC(=O)CSCC(=O)Nc2nnc(C3CC3)s2)c1
CCOC(=O)c1cnc(COc2ccccc2Cl)[nH]c1=O
COc1ccc(Cl)cc1NC(=O)NCC1CCN(Cc2ccccc2F)CC1
COc1ccc(NC(=O)c2oc3ccc(S(=O)(=O)N4CCOCC4)cc3c2C)cc1
Cc1cccc(NC(=O)c2cccnc2Cl)n1
CCOC(=O)c1sc(=S)n2c1[nH]c(=O)c1ccc(C(=O)OC)cc12
CC(=O)c1ccc(NC(=O)C2CCCN2S(=O)(=O)c2cccs2)cc1 (configuration not stated)
Cc1ccc(S(=O)(=O)N(C)C)cc1NC(=O)COC(=O)c1c(C)noc1C
CCc1ccc(NC(=O)NC(C)c2ccc3c(c2)OCO3)cc1 (configuration not stated)
N#Cc1c(-c2ccccc2)c(-c2ccccc2)n[nH]c1=O
